Bioassay records (PubChem)
This excerpt belongs to a sample that is enriched for hits.
IDE exosite FP: exo-site inhibitors of human IDE, primary screen, biochemical, fluorescence anisotropy, probe displacement; purified IDE, FL-6b probe fluorescence polarization; stronger effect = lower value; z-score at 20 µM; 17,000 tested, 6.3% active;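 active = z-score of -3 or lower, meaning strong loss of probe binding signal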;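 also: His-tagged human IDE residues 42-1019 made in E. coli with 30 nM FL-6b probe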
Target sequence (P14735 42-1019 limits assumed): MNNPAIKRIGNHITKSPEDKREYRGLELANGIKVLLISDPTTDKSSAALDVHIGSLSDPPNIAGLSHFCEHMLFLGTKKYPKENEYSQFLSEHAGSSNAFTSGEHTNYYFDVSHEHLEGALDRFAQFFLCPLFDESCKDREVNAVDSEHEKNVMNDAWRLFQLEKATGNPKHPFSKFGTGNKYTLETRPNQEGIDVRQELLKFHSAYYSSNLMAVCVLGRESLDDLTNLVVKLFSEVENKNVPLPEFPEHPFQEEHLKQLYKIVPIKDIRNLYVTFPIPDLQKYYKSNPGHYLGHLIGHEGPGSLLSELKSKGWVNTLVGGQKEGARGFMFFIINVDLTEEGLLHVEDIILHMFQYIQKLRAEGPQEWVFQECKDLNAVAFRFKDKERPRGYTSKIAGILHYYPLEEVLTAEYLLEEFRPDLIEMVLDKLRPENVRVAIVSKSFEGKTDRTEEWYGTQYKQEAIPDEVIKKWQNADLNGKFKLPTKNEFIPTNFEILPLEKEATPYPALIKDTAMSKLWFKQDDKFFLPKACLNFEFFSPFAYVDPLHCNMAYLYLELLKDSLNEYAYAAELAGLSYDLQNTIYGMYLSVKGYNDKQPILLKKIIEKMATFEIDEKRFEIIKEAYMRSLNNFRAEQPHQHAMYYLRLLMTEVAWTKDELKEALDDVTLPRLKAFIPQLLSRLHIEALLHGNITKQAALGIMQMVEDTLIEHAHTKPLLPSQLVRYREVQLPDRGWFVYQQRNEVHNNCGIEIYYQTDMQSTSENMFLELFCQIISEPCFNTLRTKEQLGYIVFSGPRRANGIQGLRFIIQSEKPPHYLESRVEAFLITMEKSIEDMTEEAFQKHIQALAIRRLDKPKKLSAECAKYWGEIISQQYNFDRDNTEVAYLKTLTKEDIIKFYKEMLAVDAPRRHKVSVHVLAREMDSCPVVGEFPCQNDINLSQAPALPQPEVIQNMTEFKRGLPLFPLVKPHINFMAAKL
An asterisk follows results filed as active.

SMILES | IDE exosite FP
Cn1cnc(S(=O)(=O)N2CCCCN3[C@H](CO)[C@@H](c4ccc(-c5ccccc5)cc4)[C@@H]3C2)c1 | -9.4*
O=C(c1ccncc1)N1CC(=O)N2[C@H](CO)[C@H](c3ccc(C#CCC4CCCC4)cc3)[C@H]2C1 | -0.18
CN(C)C(=O)c1ccc(-c2ccccc2[C@H]2[C@@H](CO)N(C(=O)C3CC3)[C@H]2C#N)cc1 | -0.42
COc1ccc(-c2ccc([C@@H]3[C@H]4CNCC(=O)N4[C@H]3CO)cc2)cc1 | 0.96
O=C(c1cnccn1)N1CC(=O)N2[C@@H](CO)[C@@H](c3ccc(C#CCC4CCCC4)cc3)[C@@H]2C1 | 1.4
CN(C)C(=O)c1cccc(-c2ccc([C@H]3[C@H](CO)N4CCCCN(C(=O)C5CCC5)C[C@@H]34)cc2)c1 | 1.9
Cc1cccc(-c2ccc([C@H]3[C@@H](CO)N4C(=O)CN(C(=O)NC5CCCCC5)C[C@@H]34)cc2)c1 | -10*
Cc1noc(C)c1S(=O)(=O)N(C)C[C@H]1OCc2ccccc2-c2ccccc2C(=O)N([C@@H](C)CO)C[C@H]1C | -0.8
C[C@H]1CNC(=O)[C@@H](Cc2ccc(C(F)(F)F)cc2)CCn2nncc2COC1 | -1.1
O=C(Cc1ccccn1)N1CC(=O)N2[C@H](CO)[C@H](c3ccc(-c4ccc(F)cc4)cc3)[C@H]2C1 | -0.65
CN(C)C(=O)c1ccc(-c2ccc(C3[C@@H]4CN(C(=O)c5ccccn5)C[C@H]3N4)cc2)cc1 (stereo not given in full) | 1.1
COCC#Cc1ccc([C@@H]2[C@H](CO)N3CCCCN(S(=O)(=O)c4ccccc4F)C[C@@H]23)cc1 | -4.5*
COc1ccccc1-c1ccc([C@@H]2[C@H]3CN(C(=O)CN4CCOCC4)CCCCN3[C@H]2CO)cc1 | 0.61
O=C(C1CC1)N1CC(=O)N2[C@H](CO)[C@H](c3ccc(-c4ccccc4F)cc3)[C@H]2C1 | -7.9*
CC(C)CC#Cc1ccc([C@@H]2[C@@H](CO)N3C(=O)CN(C(=O)c4ccc5c(c4)OCO5)C[C@H]23)cc1 | 1.5
O=C(CN1CCOCC1)N1CC(=O)N2[C@H](CO)[C@@H](c3ccc(/C=C/c4ccccc4)cc3)[C@H]2C1 | -6*
O=C(Nc1ccc(F)cc1)N1C[C@@H]2N[C@H](C1)C2c1ccc(/C=C/c2ccccc2)cc1 (stereo not given in full) | 0.82
CCCNC(=O)N1CC(=O)N2[C@@H](CO)[C@H](c3ccc(C#Cc4ccccc4)cc3)[C@@H]2C1 | -11*
O=C(Cc1ccccn1)N1CC(=O)N2[C@H](CO)[C@H](c3ccc(C#CC4CC4)cc3)[C@H]2C1 | 2.2
COCC(=O)N1CCCCN2[C@@H](CO)[C@@H](c3ccc(-c4ccc(OC)cc4)cc3)[C@@H]2C1 | 0.41
CN1CCCCN2[C@H](CO)[C@H](c3ccc(C#Cc4ccccc4F)cc3)[C@H]2C1 | -4.5*
C/C=C/c1ccc([C@@H]2[C@H](CO)N(C(=O)COC)[C@H]2CNC(=O)CC)cc1 | 4.4
CNC[C@H]1Oc2c(NC(=O)Nc3cccc4ccccc34)cccc2C(=O)N([C@@H](C)CO)C[C@H]1C | -0.37
COc1ccc(NC(=O)N2CCCCN3[C@H](CO)[C@H](c4ccc(-c5ccccc5C)cc4)[C@H]3C2)cc1 | -4.3*
COCC(=O)N1[C@H](C#N)[C@@H](c2ccccc2-c2cccc(OC)c2)[C@@H]1CO | 1.8
SMILES | IDE exosite FP
COc1ccc(-c2ccc([C@@H]3[C@@H](CO)N4CCCCN(CC5CCOCC5)C[C@H]34)cc2)cc1 | 3.8
CC(=O)N1CCCCN2[C@H](CO)[C@@H](c3ccc(-c4ccc(C)cc4)cc3)[C@@H]2C1 | 1.5
CO[C@H](CN(C)C(=O)c1cc(Cl)cc(Cl)c1)[C@@H](C)CN(C(=O)Nc1ccc(F)cc1)[C@H](C)CO | -0.56
COc1ccc2c3c([nH]c2c1)[C@H](CO)N(C(=O)Nc1ccc(F)cc1)CC31CCN(C(=O)Nc2ccc3c(c2)OCO3)CC1 | 0.35
CN1C(=O)c2cc(NC(=O)C3CCOCC3)ccc2OC[C@H]2O[C@H](CC(=O)NCc3ccccc3F)CC[C@H]21 | -0.18
CO[C@@H](C(=O)N(C)C[C@@H]1OCc2ccccc2-c2ccccc2C(=O)N([C@@H](C)CO)C[C@H]1C)c1ccccc1 | -0.36
CN1C[C@@H](O)COC[C@@H]2O[C@H](CC(=O)NC3CCCC3)CC[C@H]21 | 1.1
O=C(NC1CCCC1)N1CCCCN2[C@H](CO)[C@H](c3ccc(-c4cncnc4)cc3)[C@@H]2C1 | 3.7
Cc1ccccc1-c1ccc([C@H]2[C@@H](CO)N3CCCCN(S(=O)(=O)Cc4ccccc4)C[C@H]23)cc1 | 0.6
Cc1ccc(-c2ccc([C@H]3[C@H](CO)N4CCCCN(C(=O)c5ccncc5)C[C@@H]34)cc2)cc1 | -0.74
COc1cccc(C#Cc2ccc([C@@H]3[C@H](CO)N4C(=O)CN(C(=O)Cc5cccnc5)C[C@@H]34)cc2)c1 | -4.1*
C/C=C/c1ccc([C@@H]2[C@H]3CN(C(=O)CN(C)C)CCCCN3[C@H]2CO)cc1 | 1.1
O=C(c1cccc(F)c1)N1CCCCN2[C@H](CO)[C@@H](c3ccc(/C=C/c4ccccc4)cc3)[C@@H]2C1 | 2.4
O=C(C1CCOCC1)N1CC(=O)N2[C@@H](CO)[C@H](c3ccc(C#Cc4cccc(F)c4)cc3)[C@@H]2C1 | -6.6*
CCC(=O)N1CC2(CCN(C(=O)Nc3c(C)noc3C)CC2)c2c([nH]c3cc(OC)ccc23)[C@H]1CO | 0.28
CO[C@@H]1CN(C)C(=O)c2cc(NC(=O)Nc3cc(F)ccc3F)ccc2OC[C@H](C)NC[C@H]1C | 2.2
COc1cccc(-c2ccc([C@H]3[C@H]4CN(S(=O)(=O)c5cccs5)CCCCN4[C@H]3CO)cc2)c1 | 0.23
COCC#Cc1ccc([C@@H]2[C@H]3CN(C(=O)NC4CCCC4)CCCCN3[C@H]2CO)cc1 | 1.3
COc1ccc(C#Cc2ccc([C@@H]3[C@@H](CO)N4CCCCN(Cc5ccncc5)C[C@H]34)cc2)cc1 | -0.63
COc1ccc2c3c(n(C)c2c1)[C@@H](CO)N(CC1CC1)CC31CCN(C(=O)NC2CCCC2)CC1 | -0.54
COc1ccccc1-c1ccc([C@H]2[C@H]3CN(C(=O)CN4CCOCC4)CCCCN3[C@H]2CO)cc1 | -2.6
O=C(NC[C@@H]1[C@@H](c2ccccc2)[C@H](CO)N1Cc1ccccn1)C1CC1 | 1.9
COc1cccc(NC(=O)N2C[C@H](O)COC[C@H]3O[C@@H](CC(=O)N(C)C)CC[C@@H]32)c1 | -1.1
C[C@@H]1CCCCO[C@H](CN(C)C(=O)C2CCCCC2)[C@H](C)CN([C@H](C)CO)C(=O)c2cc(NS(=O)(=O)c3ccccc3)ccc2O1 | 1.7
CN(C)C(=O)c1cccc(-c2ccccc2[C@H]2[C@@H](C#N)N(C(=O)C3CCC3)[C@H]2CO)c1 | 3.2
SMILES | IDE exosite FP
Cc1ccccc1-c1ccc([C@@H]2[C@@H](CO)N3CCCCN(S(C)(=O)=O)C[C@@H]23)cc1 | -18*
CC(C)NC(=O)N(C)C[C@H]1Oc2ccc(NC(=O)Cc3ccccc3)cc2CC(=O)N([C@H](C)CO)C[C@H]1C | 1.2
N#C[C@H]1[C@@H](c2ccccc2)[C@H](CO)N1C(=O)c1cc(Cl)cc(Cl)c1 | -0.55
Cc1ccccc1-c1ccc([C@@H]2[C@H](CO)N3CCCCN(C(=O)NC4CCCC4)C[C@@H]23)cc1 | -19*
N#C[C@H]1[C@H](c2ccccc2)[C@H](CO)N1S(=O)(=O)c1cccc(F)c1 | 0.28
O=C(c1cccnc1)N1CCCCN2[C@H](C1)[C@H](c1ccc(C#Cc3cccnc3)cc1)[C@@H]2CO | -1.5
COCC#Cc1ccc([C@H]2[C@@H](CO)N3CCCCN(C(=O)Nc4cc(F)ccc4F)C[C@@H]23)cc1 | 4.2
CCCNC(=O)N1CC(=O)N2[C@@H](CO)[C@H](c3ccc(C#Cc4cccc(F)c4)cc3)[C@@H]2C1 | -9.2*
